Cycloheximide cs – Cycloheximide Counterscreen for Small Molecule Inhibitors of Shiga Toxin. cell reporter, cycloheximide protein synthesis inhibition counterscreen. max response, %. 300,000 tested, 12% active. AID 2314, 2010; in the data active means max response mostly above about 13%, no sharp cut-off; inactive means mostly below about 14%; further: read at 38.3 µM for the half of the compounds with a filed dose
Giardia FBPA inh – qHTS Assay for Inhibitors of Fructose-1,6-bisphosphate Aldolase from Giardia Lamblia | purified Giardia FBPA | Potency, µM (doses to about 59.6 µM), usual class: inhibitors | 290,000 tested, 0.71% active; further: nearly all actives have a fitted effect of over 55% in size
Target sequence (A8B2U2 whole entry, looked up): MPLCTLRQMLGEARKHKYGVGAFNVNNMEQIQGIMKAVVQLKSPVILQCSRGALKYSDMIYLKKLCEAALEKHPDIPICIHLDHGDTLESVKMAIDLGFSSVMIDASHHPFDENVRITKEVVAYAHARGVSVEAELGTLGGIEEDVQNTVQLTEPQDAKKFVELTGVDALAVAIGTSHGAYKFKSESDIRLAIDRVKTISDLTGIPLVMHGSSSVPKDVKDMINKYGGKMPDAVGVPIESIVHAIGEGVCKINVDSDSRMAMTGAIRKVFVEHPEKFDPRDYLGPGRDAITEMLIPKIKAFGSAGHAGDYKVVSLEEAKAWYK
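40 nM FBPA preincubated 10 min at RT with compound (up to 57.5 uM final), then substrate plus GAPDH/TPI/NAD/arsenate coupling and diaphorase/resazurin added. Fluorescence read after 20 min at RT, 525/598 nm.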
TbPYK inhibitor – qHTS of Trypanosoma Brucei Inhibitors; pyruvate kinase (Trypanosoma brucei), Q57TT1; TbPYK enzyme, Kinase-Glo Plus ATP luminescence, 45 min; Potency, µM (highest dose often 76.8 µM), hits mostly inhibitors; 410,000 tested, 0.12% active; AID 624173, 2012; further: nearly all actives have a fitted effect of over 50% in size
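Quantitative HTS: titrated library compounds versus trypanosomal pyruvate kinase in TEA buffer (pH 7.2) containing KCl, MgCl2, BSA and Tween-20. Reactions were initiated with ADP, 130 uM final. Kinase-Glo Plus luminescence was read after 45 min at RT.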
LmPK inhibitor – qHTS Assay for Inhibitors of Leishmania Mexicana Pyruvate Kinase (LmPK); Q27686; purified LmPK, Kinase-Glo ATP luminescence, 1 h; Potency, µM (titrated, usually from 57.5 µM), hits mostly inhibitors; 290,000 tested, 0.37% active; AID 1721, 2009
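0.1 nM LmPK, 0.5 mM PEP, 0.1 mM ADP; 50 mM imidazole pH 7.2, 7 mM MgCl2, 50 mM KCl; 1 h RT. Kinase-Glo luminescence readout, normalized to no-enzyme (full inhibition) and uninhibited wells.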
RE007 growth inh – qHTS Assay for Inhibitors of the HIV-1 protein Vpr; S. pombe RE007 Vpr strain, BacTiter-Glo ATP luminescence, 24 h; Potency, µM (top dose mostly 92.2 µM), hits mostly inhibitors; 360,000 tested, 0.21% active; active means well fitted falling curve with a large enough effect; inconclusive means small, poorly fitted or top-dose-only effect; inactive means no such curve, though single readings can be large or run the other way; further: nearly all actives have a fitted effect of over 50% in size
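Fission yeast RE007 carrying one integrated HIV-1 vpr copy, seeded at OD 0.01 in PMG+AL medium with 23 nL pinned compound. Grown 24 h at 30 degrees; viability read by BacTiter-Glo luminescence after 5 min.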
Shiga toxin inh – A qHTS for Small Molecule Inhibitors of Shiga Toxin | inhibition, % at 38.7 µM | Vero cells, Shiga toxin protein synthesis inhibition reporter | 290,000 tested, 9.2% active | AID 2315, 2010; in the data active means inhibition mostly above about 28%, no sharp cut-off; inactive means mostly below about 43%
Numbers stand for hits; [ ] = remark or other dose. Shown is part of a subset that was picked to be rich in hits. Unless noted, the call rests on the fitted dose curve; in most records, active means well fitted curve in the direction sought with a large enough effect; inconclusive means small, poorly fitted or top-dose-only effect, or another doubt; inactive means no such curve, though single readings can be large; an effect the other way counts as inactive or inconclusive.

Results for COc1ccc(C(=O)Oc2ccc(/C=N/O)cc2)cc1 ?
Cycloheximide cs: 74.0; Giardia FBPA inh: inactive; LmPK inhibitor: inactive; RE007 growth inh: inactive[3.69 µM]; Shiga toxin inh: 83.0

Results for CCCOC1CCCN(C(=O)CCc2nnc(CCCCc3ccccc3)o2)C1 (configuration not stated) ?
Cycloheximide cs: 34; Giardia FBPA inh: inactive; TbPYK inhibitor: inactive; LmPK inhibitor: inactive; RE007 growth inh: inactive; Shiga toxin inh: 41

Results for Clc1ccc(OCCCN2CCCCC2)c(Br)c1 ?
Cycloheximide cs: 70.9; Giardia FBPA inh: inconclusive; TbPYK inhibitor: inactive; LmPK inhibitor: inactive; RE007 growth inh: inactive; Shiga toxin inh: 12.2

Results for CN(C)c1ccnc(NCc2ccccc2)c1C#N ?
Cycloheximide cs: 30; Giardia FBPA inh: inactive; TbPYK inhibitor: inactive; LmPK inhibitor: inactive; RE007 growth inh: inactive; Shiga toxin inh: 55

What do the screens show for `O=[N+]([O-])c1cc(/C=N/NC(=S)Nc2ccccc2Cl)ccc1Cl`?
Cycloheximide cs: inactive; Giardia FBPA inh: inactive; TbPYK inhibitor: inactive; LmPK inhibitor: inactive; RE007 growth inh: inactive; Shiga toxin inh: inactive

Results for CC(=O)NC1[C@H](O)C[C@@](O)(C(=O)O)O[C@H]1[C@H](O)[C@H](O)CO (some centres not stated) ?
TbPYK inhibitor: inactive

How did O=C(Cc1ccccc1F)Nc1cc(S(=O)(=O)N2CCCCC2)ccc1N1CCOCC1 do in these assays?
TbPYK inhibitor: inactive; RE007 growth inh: inactive

Results for COc1cc(SC)ccc1C(=O)Nc1ccc(Br)cn1 ?
Cycloheximide cs: 30.6; Giardia FBPA inh: inactive; TbPYK inhibitor: inactive; LmPK inhibitor: inconclusive; RE007 growth inh: inactive; Shiga toxin inh: 76.1

What do the screens show for `Clc1cccc(Cl)c1Cn1cnc2c(NCc3ccco3)ncnc21`?
Cycloheximide cs: inactive; Giardia FBPA inh: inactive; TbPYK inhibitor: inactive; LmPK inhibitor: inactive; RE007 growth inh: inactive; Shiga toxin inh: inactive

Results for O=C(OCC(=O)N1CCOCC1)c1cc(-c2ccccc2)nc2ccccc12 ?
TbPYK inhibitor: inactive; RE007 growth inh: inactive

Results for O=C(NCCCN1CCCC1=O)c1sc2ccccc2c1Cl ?
Cycloheximide cs: 29; TbPYK inhibitor: inactive; LmPK inhibitor: inactive; RE007 growth inh: inactive; Shiga toxin inh: 39

How did Oc1ccccc1/C=N/Nc1nccnc1Cl do in these assays?
Cycloheximide cs: 38; Giardia FBPA inh: inactive; TbPYK inhibitor: inactive; LmPK inhibitor: 16µM; RE007 growth inh: inconclusive; Shiga toxin inh: inactive

Results for CC(C)(C)c1cc[n+](/C(C(=S)NC2CC2)=C(/[O-])c2ccc(Cl)s2)cc1 ?
Cycloheximide cs: inactive; Giardia FBPA inh: 6.3µM; TbPYK inhibitor: inactive; LmPK inhibitor: inactive; RE007 growth inh: inactive; Shiga toxin inh: inactive

How did Clc1ccc(C2=NNC(=NCC3CCCO3)SC2)cc1 (configuration not stated) do in these assays?
Cycloheximide cs: 60; Giardia FBPA inh: inactive; TbPYK inhibitor: inactive; LmPK inhibitor: inactive; RE007 growth inh: inactive; Shiga toxin inh: 160

What do the screens show for `CCSc1nnc(-c2ccccc2N=Cc2c(C)[nH]n(-c3ccccc3)c2=O)c(=O)[nH]1`?
Cycloheximide cs: 13; Giardia FBPA inh: inactive; TbPYK inhibitor: inactive; LmPK inhibitor: inactive; RE007 growth inh: inactive; Shiga toxin inh: inactive

What do the screens show for `Cc1c(Cl)cccc1NC(=O)c1ccco1`?
Cycloheximide cs: inactive; Giardia FBPA inh: inactive; TbPYK inhibitor: inactive; LmPK inhibitor: inactive; RE007 growth inh: inactive

What do the screens show for `Cc1cc(SCC(=O)NCC(c2cccs2)N2CCOCC2)c(C)cc1Br` (configuration not stated)?
TbPYK inhibitor: inactive; RE007 growth inh: inactive

How did Cn1c(/C(C#N)=C/c2ccccc2Br)nc2ccccc21 do in these assays?
TbPYK inhibitor: inactive

Results for CC(C)NC(=O)CN1CCN(C(=O)c2ccc3oc(CCCc4ccccc4)nc3c2)CC1 ?
Cycloheximide cs: 20; TbPYK inhibitor: inactive; LmPK inhibitor: inactive; RE007 growth inh: inactive; Shiga toxin inh: inactive

What do the screens show for `CC(=O)c1[nH]c(C)c(C(=O)NCc2ccc(Cl)cc2)c1C`?
TbPYK inhibitor: inactive

What do the screens show for `O=c1oc2ccc(Cl)cc2cc1-c1ccccc1`?
Cycloheximide cs: inactive; Giardia FBPA inh: inactive; TbPYK inhibitor: inactive; LmPK inhibitor: inactive; RE007 growth inh: inactive; Shiga toxin inh: inactive

Results for O=C(NCc1ccccc1)c1cc(C2CCCCN2C(=O)c2cccs2)on1 (configuration not stated) ?
TbPYK inhibitor: inactive; RE007 growth inh: inactive

What do the screens show for `COCCNC(=O)/C(C#N)=c1\s/c(=C\c2ccccc2OC(F)F)c(=O)n1Cc1ccccc1`?
Cycloheximide cs: inactive; Giardia FBPA inh: inactive; LmPK inhibitor: inactive; Shiga toxin inh: inactive

Results for Cc1nc(-c2ccc(C(=O)Nc3cccc(F)c3)cc2)cs1 ?
Cycloheximide cs: 16.9; Giardia FBPA inh: inactive; TbPYK inhibitor: inactive; LmPK inhibitor: inactive; RE007 growth inh: inactive; Shiga toxin inh: 17.7

What do the screens show for `C[C@H]1COc2cccc(N3CCSCC3)c2S(=O)(=O)N1`?
TbPYK inhibitor: inactive; RE007 growth inh: inactive

How did O=C1NC(=O)N(Cc2ccccc2)C(=O)/C1=C\C=C\c1ccco1 do in these assays?
Cycloheximide cs: 29.7; Giardia FBPA inh: inactive; TbPYK inhibitor: inactive; LmPK inhibitor: inactive; RE007 growth inh: inactive; Shiga toxin inh: inactive

What do the screens show for `O=C(O)c1cnn2c1C(=O)N(Cc1cccs1)CC2`?
Cycloheximide cs: inactive; Giardia FBPA inh: inactive; TbPYK inhibitor: inactive; LmPK inhibitor: inactive; RE007 growth inh: inactive; Shiga toxin inh: inactive

How did CCCn1c(SCC(=O)N2CCCCC2)nnc1C(C)C do in these assays?
Cycloheximide cs: 14.7; Giardia FBPA inh: inactive; TbPYK inhibitor: inactive; LmPK inhibitor: inactive; RE007 growth inh: inactive; Shiga toxin inh: 43.3

How did COc1ccc2oc(=O)c(-c3cn4ccc(C)cc4n3)cc2c1 do in these assays?
Cycloheximide cs: 23; Giardia FBPA inh: inactive; TbPYK inhibitor: inactive; LmPK inhibitor: inactive; RE007 growth inh: inactive; Shiga toxin inh: inactive

Results for O=C(N/N=C/c1ccc[nH]1)c1ccc([N+](=O)[O-])cc1 ?
Cycloheximide cs: 20; Giardia FBPA inh: inactive; TbPYK inhibitor: inactive; LmPK inhibitor: inactive; RE007 growth inh: inactive; Shiga toxin inh: inactive

What do the screens show for `CC(C)(C)NC(=O)CSC(=Nc1ccc(F)cc1)NC#N`?
Cycloheximide cs: inactive; Giardia FBPA inh: inactive; TbPYK inhibitor: inactive; LmPK inhibitor: inactive; RE007 growth inh: inactive; Shiga toxin inh: inactive

How did COc1ccc(CCNC(=O)COC(=O)c2cc(=O)[nH]c3ccccc23)cc1 do in these assays?
TbPYK inhibitor: inactive; RE007 growth inh: inactive

From PubChem
